Test results taken from PubChem BioAssay (NCI).
About 83,000 compounds went through this panel and 20% of them were active in at least one assay; those are over-represented in the sample as a whole.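 Cells were grown in 96-well plates and exposed to the test compound at a single concentration for 48 hours; results are reported as percent growth, with values below 10 considered active.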 The source made the active and inactive calls.

Each compound was assayed on HL-60(TB) leukemia (assay: NCI-60 one-dose screen, 48 h (100 = growth as untreated, 0 = no growth, -100 = all killed)). Details: 10 µM unless noted.

SMILES | growth
C/C(=N\Nc1ccc2ccccc2n1)c1ccccn1 | -39% (active)
CC1=C(C)C(=O)OC([C@](C)(O)[C@]2(O)CC[C@@]3(O)[C@@H]4C[C@H]5O[C@]56CC=CC(=O)[C@]6(C)[C@H]4CC[C@]23COC(=O)c2ccc(C)o2)C1 (stereo partly specified) | -22.6% (active)
CNC(=O)c1cn2c3c(c(N4CCN(C)CC4)c(F)cc3c1=O)OC[C@@H]2C | 99.3% (inactive)
CCCOC(=O)C1(O)CCCC1 | 107% (inactive)
Cc1nc(/N=C(\N)NC(=O)Nc2cccc(Cl)c2)sc1C | 42.8% (inactive)
O=c1[nH]c(CN2CCN(c3ccccc3F)CC2)nc2sc3c(c12)CCC3 | 116% (inactive)
[Cl-].[Rh+3].c1ccc(-c2ccnc3c2ccc2c(-c4ccccc4)ccnc23)cc1.c1ccc(-c2ccnc3c2ccc2c(-c4ccccc4)ccnc23)cc1.c1ccc(-c2ccnc3c2ccc2c(-c4ccccc4)ccnc23)cc1 | 99.9% (inactive)
Fc1[nH]nc2ccc([C@@H]3Nc4ccc5[nH]ncc5c4[C@H]4C5CCC(C5)[C@@H]34)cc12 (stereo partly specified) | 14.4% (inactive)
CN(C)c1ccc(N=C2C=CC(=O)c3ccccc32)cc1 | 82.2% (inactive)
CCCCOC(=O)C1OC(Oc2ccc3c(C)cc(=O)oc3c2)[C@@H](OC(C)=O)C(OC(C)=O)C1OC(C)=O (stereo partly specified) | 102% (inactive)
O=C(Nc1cc(Cl)ccc1O)c1cccc(Nc2ccnc(C(F)(F)F)c2)c1 | -18% (active)
O=C(CCCCCCSc1nc(-c2ccccc2)cc(-c2ccccc2)n1)NO | -33.2% (active)
CCCCCc1ccc(S(=O)(=O)Nc2cc(-c3csc(NC(C)=O)n3)ccc2N2CCN(C)CC2)cc1 | -61.7% (active)
O=C(/C=C/c1ccccc1)c1ccc(Nc2nc(Nc3ccc(F)cc3)nc(Nc3ccc(Cl)cc3)n2)cc1 | 43.9% (inactive)
O=C1OCC2=C1C(c1cccc(C(F)(F)F)c1)c1cc3c(cc1N2CCO)OCCO3 (stereo unspecified) | -29.5% (active)
CC1(C)N=C(N)N=C(N)N1c1cccc(/C=C/C=C/c2cccc([N+](=O)[O-])c2)c1 | 12% (inactive)
Nc1ncc(-c2ccc3ncnc(N4CCc5ccc(Cl)cc54)c3c2)cc1C(F)(F)F | 22.9% (inactive)
CC(C)(C)c1cc(C(=O)N2CCC(C(=O)NCCN)CC2)cc(C(C)(C)C)c1 | 90.5% (inactive)

SMILES | growth
O=C(CN1C(=O)S/C(=C\C(Cl)=C\c2ccccc2)C1=O)NCCCn1ccnc1 | -4.78% (active)
Cc1cnc(N)s1 | 97.7% (inactive)
COC(=O)[C@]12CC[C@@H](C)[C@H](C)[C@@H]1C1=CC[C@@H]3[C@@]4(C)C=C(O)C(=O)[C@@]5(C)COC(=C54)C[C@@]3(C)[C@]1(C)CC2 | -50% (active)
O=C1/C(=C/c2ccc(C(F)(F)F)cc2)COc2ccc(O)c(O)c21 | -26.1% (active)
Cc1ccc(C(=O)c2ccc(CC(=O)N=Nc3c(O)[nH]c4ccc(OC(F)(F)F)cc34)n2C)cc1 | 94.6% (inactive)
N#CC[C@H](C1CCCC1)n1cc(-c2ncnc3[nH]ccc23)cn1 | 97.7% (inactive)
C=C1CC[C@@H]2[C@](C)(COC(C)=O)[C@H](OC(C)=O)CC[C@@]2(C)[C@@H]1CC(NCc1ccc(F)cc1)C1=CCOC1=O (stereo partly specified) | -9.52% (active)
O=C(Nc1ccc(-n2cc(-c3ccncc3)c(-c3ccc(Cl)c(O)c3)n2)cc1)c1ccc(Cl)c(C(F)(F)F)c1 | -29.1% (active)
CC(C)(C)c1ccc(S(=O)(=O)O)s1 | 82.5% (inactive)
O=C(Nc1ccc(F)cc1F)c1cc(I)ccc1O | -34.5% (active)
CC1CCN(CCOc2ccc(CNc3ccc4nc(CCC5CCCCC5)[nH]c4c3)cc2)CC1 | 5.83% (active)
O=C(Nc1ccc(-n2ccc3c(NC(=O)c4ccccc4)nccc32)cc1)c1ccc(Cl)c(C(F)(F)F)c1 | 25.7% (inactive)
Cn1cc(-c2csc(-c3cn(C)c4ccc(F)cc34)n2)c2cnccc21 | -44.8% (active)
O=C(/C=C/c1sc(Cl)nc1Cl)c1ccccc1 | 42.2% (inactive)
CN(C)Cc1cccs1 | 104% (inactive)
CCOC(=O)c1c(C)oc2ncnc(Nc3ccc(NC(=O)Nc4cccc(Cl)c4)cc3)c12 | 88.4% (inactive)
N/C(=N\C(N)=N\c1nc2ccccc2s1)c1ccnc(Cl)c1 | 1.2% (active)
NCCCNc1nc2ccccc2c2c(=O)c3cc(C(F)(F)F)ccc3sc12 | -23% (active)
